Inconclusive results are not listed. A structure can be active in one record and inactive in another. Active and inactive are the calls of the source. Rule for the calls: active = hit-call score of the fitted dose curve at least 0.9, where 1 is the maximum; inconclusive = response in the unintended direction; inactive = score below 0.9.
Experiments:
[1] = ACEA_AR_agonist_AUC_viability: ACEA Biosciences xCELLigence Real-Time Cell Analysis on Androgen Receptor Agonism for Viability (AID 2283775);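 for AC50: viability read 80 hours after compound addition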
Summary of the method: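 Real-time impedance tracking of 22Rv1 growth, readings every 5 min for 5 h then hourly; area-under-curve viability endpoint at 80 hours, relative to DMSO. Compounds at eight concentrations, 1:4 steps, top 100 uM, n = 2.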

[2] = ACEA_AR_antagonist_AUC_viability: ACEA Biosciences xCELLigence Real-Time Cell Analysis on Androgen Receptor Antagonism for Viability (AID 2283776);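 note: 22Rv1 human prostate cancer cells growing on impedance electrode plates; hits lower the growth signal relative to DMSO meaning cytotoxicity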
Summary of the method: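 Impedance read-out (RT-CES): area under growth curve at 80 h post-dose, loss of signal scored vs DMSO baseline. 22Rv1 cells; 8-pt 1:4 series, top 100 uM final, ≤0.5% DMSO; biological duplicate.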

[3] = molecular target: zebrafish Estrogen Receptor (ESR1), esr1 (gene 259252) (UniProt P57717); test: ATG_zfER1_XSP1: Attagene TRANS-FACTORIAL Multi-Species (XSP1) HepG2 Assay for zebrafish Estrogen Receptor (ESR1) (AID 2283772)
zebrafish Estrogen Receptor (ESR1), esr1 (gene 259252), sequence (P57717 whole entry, looked up, the tested form may be a part): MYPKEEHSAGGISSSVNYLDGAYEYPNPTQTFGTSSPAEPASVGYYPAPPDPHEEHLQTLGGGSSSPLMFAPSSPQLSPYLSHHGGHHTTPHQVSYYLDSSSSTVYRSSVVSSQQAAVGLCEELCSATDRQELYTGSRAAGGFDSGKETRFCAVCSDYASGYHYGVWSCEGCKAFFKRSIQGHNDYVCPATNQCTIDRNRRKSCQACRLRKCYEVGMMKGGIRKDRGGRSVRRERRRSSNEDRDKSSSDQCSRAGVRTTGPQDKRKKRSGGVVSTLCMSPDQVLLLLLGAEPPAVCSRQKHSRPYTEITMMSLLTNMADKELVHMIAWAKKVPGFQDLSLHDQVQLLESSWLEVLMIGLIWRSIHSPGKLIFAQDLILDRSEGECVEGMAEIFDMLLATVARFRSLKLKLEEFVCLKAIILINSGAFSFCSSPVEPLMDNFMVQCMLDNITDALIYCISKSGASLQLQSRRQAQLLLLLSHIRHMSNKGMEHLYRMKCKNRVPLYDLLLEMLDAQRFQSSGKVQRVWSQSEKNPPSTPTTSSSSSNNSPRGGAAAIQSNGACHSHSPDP
Summary of the method: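 Exogenous chimeric receptor-GAL4 activity is measured in transiently transfected human HepG2 liver cells after 24 h compound exposure. Reporter transcripts are detected by RT-PCR and fluorescent capillary electrophoresis, analysed for signal gain relative to DMSO.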

[4] = tested on: zebrafish Estrogen Receptor (ESR2B), gene 317733; test: ATG_zfER2b_XSP1: Attagene TRANS-FACTORIAL Multi-Species (XSP1) HepG2 Assay for zebrafish Estrogen Receptor (ESR2B) (AID 2283773)
Summary of the method: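 HepG2 cells transiently transfected with multiple GAL4-UAS reporter units expressing chimeric zebrafish ER2b-Gal4; 24 h chemical exposure with 3 nM 6-alpha-fluorotestosterone present. Reporter mRNA measured by RT-PCR and capillary electrophoresis; gain of signal fitted versus DMSO.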

[5] = tested on: frog Estrogen Receptor (ESR2), gene 100174814; test: ATG_frER2_XSP1: Attagene TRANS-FACTORIAL Multi-Species (XSP1) HepG2 Assay for frog Estrogen Receptor (ESR2) (AID 2283774)
Summary of the method: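 HepG2 cells transiently transfected with GAL4-UAS multiplexed reporter units expressing chimeric NR-Gal4 proteins; reporter mRNA measured 24 h after dosing by RT-PCR, FAM labeling, HpaI digestion and capillary electrophoresis. Gain-of-signal relative to DMSO; 3 nM 6-alpha-fluorotestosterone present.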

[6] = tested on: frog Estrogen Receptor (ESR1), gene 398734; test: ATG_frER1_XSP1: Attagene TRANS-FACTORIAL Multi-Species (XSP1) HepG2 Assay for frog Estrogen Receptor (ESR1) (AID 2283777)
Summary of the method: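 Read-out: fluorescent reporter mRNA via RT-PCR, HpaI digestion and capillary electrophoresis, after 24 h chemical exposure of transiently transfected human HepG2 cells expressing exogenous NR-Gal4 chimeras. DMSO served as baseline for positive-direction fitting.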

[7] = tested on: zebrafish Estrogen Receptor (ESR2A), gene 317734; test: ATG_zfER2a_XSP1: Attagene TRANS-FACTORIAL Multi-Species (XSP1) HepG2 Assay for zebrafish Estrogen Receptor (ESR2A) (AID 2283778)
Summary of the method: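 HepG2 cells transiently transfected with multiplexed GAL4-UAS reporter units and chimeric NR-GAL4 receptors; 24 h compound exposure with 3 nM 6-alpha-fluorotestosterone present. Reporter mRNA quantified by RT-PCR and capillary electrophoresis, gain-of-signal fitted relative to DMSO.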

[8] = molecular target: chicken Estrogen Receptor (ESR1), ESR1 (gene 396099) (UniProt P06212); test: ATG_chERa_XSP1: Attagene TRANS-FACTORIAL Multi-Species (XSP1) HepG2 Assay for chicken Estrogen Receptor (ESR1) (AID 2283779)
chicken Estrogen Receptor (ESR1), ESR1 (gene 396099), sequence (P06212 whole entry, looked up, the tested form may be a part): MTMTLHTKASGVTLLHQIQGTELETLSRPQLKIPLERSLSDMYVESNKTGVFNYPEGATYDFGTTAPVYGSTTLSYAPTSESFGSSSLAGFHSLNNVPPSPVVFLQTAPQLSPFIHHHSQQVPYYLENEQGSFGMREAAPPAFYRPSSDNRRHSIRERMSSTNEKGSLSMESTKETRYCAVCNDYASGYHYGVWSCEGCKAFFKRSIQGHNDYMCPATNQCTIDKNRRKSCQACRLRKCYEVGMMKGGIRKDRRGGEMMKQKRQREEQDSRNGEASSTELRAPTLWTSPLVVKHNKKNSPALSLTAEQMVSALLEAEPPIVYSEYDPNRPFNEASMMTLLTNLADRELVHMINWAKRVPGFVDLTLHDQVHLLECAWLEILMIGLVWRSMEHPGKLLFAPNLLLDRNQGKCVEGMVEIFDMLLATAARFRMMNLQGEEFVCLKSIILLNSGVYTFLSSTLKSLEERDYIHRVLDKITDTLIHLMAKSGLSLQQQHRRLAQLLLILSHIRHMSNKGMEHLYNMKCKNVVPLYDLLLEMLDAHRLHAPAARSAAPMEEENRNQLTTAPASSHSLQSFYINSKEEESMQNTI
Summary of the method: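 HepG2 cells transiently transfected with multiplexed GAL4-UAS reporter units expressing chimeric NR-Gal4 proteins; 3 nM 6-alpha-fluorotestosterone present. Reporter mRNA measured 24 h after dosing by RT-PCR, FAM labelling, HpaI digest and capillary electrophoresis; gain of signal versus DMSO.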

Measured: AC50

Clc1ccccc1C(c1ccccc1)(c1ccccc1)n1ccnc1
active: [1] 16.9 µM | [2] 14.7 µM

COc1cc(C(=O)NC2CCN(C)CC2)ccc1Nc1ncc2c(n1)N(C1CCCC1)CC(F)(F)C(=O)N2C
active: [1] 0.00301 µM | [2] 0.00297 µM

c1ccc(C[n+]2cccc3ccccc32)cc1
active: [1] 50 µM | [2] 82.3 µM

CC1=CC(=O)/C(=C(/C)O)C(=O)O1
inactive: [1] | [2]

O=C1O[C@H]([C@@H](O)CO)C(O)=C1O
inactive: [1] | [2]

CC/C(=C(/CC)c1ccc(O)cc1)c1ccc(O)cc1
active: [3] 0.24 nM | [4] 0.0671 nM | [5] 0.078 nM | [1] 21.3 µM | [2] 18 µM | [6] 0.0517 nM | [7] 0.0485 nM | [8] 0.0429 nM

CCCCCCCCCC(=O)O
inactive: [1] | [2]

CCCCOC(=O)CC(CC(=O)OCCCC)(OC(C)=O)C(=O)OCCCC
inactive: [1] | [2]

CCCOC(=O)c1cc(O)c(O)c(O)c1
active: [1] 50 µM | [2] 31.4 µM

C[C@]12CC[C@@H]3c4ccc(O)cc4CC[C@H]3[C@@H]1CCC2=O
inactive: [1] | [2]
active: [3] 14.5 nM | [4] 3.05 nM | [5] 6.32 nM | [2] 71.6 µM | [6] 3.11 nM | [7] 3.83 nM | [8] 5.08 nM

CCCC(=O)OCCC(C)C
inactive: [1]

O=c1c(-c2ccc(O)cc2)coc2cc(O)cc(O)c12
active: [1] 62.9 µM | [2] 28.8 µM

O=C(Nc1ccc(Cl)cc1)Nc1ccc(Cl)c(Cl)c1
active: [1] 6.35 µM | [2] 5.85 µM

Cc1c2ccccc2c(C)c2c1ccc1ccccc12
active: [3] 9590 nM | [4] 16900 nM | [5] 9000 nM | [1] 50 µM | [2] 41.1 µM | [6] 5910 nM | [7] 15700 nM | [8] 5860 nM

CN(C[C@@H](CC[N+]12CCC(C3CCCCC3)(CC1)CC2)c1ccc(Cl)c(Cl)c1)C(=O)c1cc(C(F)(F)F)cc(C(F)(F)F)c1
active: [1] 5.81 µM | [2] 5.8 µM

Reference: PubChem BioAssay (EPA / NIEHS)
